# Bioassay records deposited in PubChem by National Center for Advancing Translational Sciences (NCATS).
# Only a selection was taken, and hits are over-represented in it overall.
# Sfp inh – Sfp phosphopantetheinyl transferase inhibition | Biochemical Sfp PPTase activity, qHTS | Potency, µM, for inactives: largest response in the series, negative = inhibition, hits mostly inhibitors | 310,000 compounds, 3.5% hits | Q9F4F7;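 note: the enzyme is Sfp with the accession as filed and its product quenches rhodamine fluorescence; 0% = enzyme reaction without inhibitor and -100% = no enzyme wells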
#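 Reaction rates are the 30-min fluorescence difference (ex 525, em 598 nm) in wells containing 15 nM Sfp, 5 uM rhodamine-CoA and 12.5 uM BHQ-2-YbbR at pH 7.6 with 10 mM MgCl2.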
# G9a block – blocks human histone lysine methyltransferase G9a. Potency, µM (top dose mostly 102 µM), for the others: at the highest dose activity, negative = inhibition, actives largely listed as inhibitors. G9a H3K9 monomethylation, AlphaScreen, 2 h. 350,000 compounds, 8.8% hits; note: % is set by controls: 0 for no effect and ±100 for the full control effect; nearly all actives have a fitted effect of over 75% in size
# Target sequence (Q96KQ7 913-1193 limits assumed): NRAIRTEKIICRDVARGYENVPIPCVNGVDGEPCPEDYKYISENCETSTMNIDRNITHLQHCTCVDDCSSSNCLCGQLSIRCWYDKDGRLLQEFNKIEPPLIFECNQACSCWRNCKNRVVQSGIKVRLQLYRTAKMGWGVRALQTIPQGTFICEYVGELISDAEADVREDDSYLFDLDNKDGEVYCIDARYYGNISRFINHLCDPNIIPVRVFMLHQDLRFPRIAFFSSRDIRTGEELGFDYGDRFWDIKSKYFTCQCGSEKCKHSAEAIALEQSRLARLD
#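 Enzyme 20 nM + cpd, 15 min RT; add b-H3K9 pep 500 nM / SAM 20 uM; 2 h RT; anti-H3K9me1 Ab 0.5 ug/mL + SA donor / anti-rabbit acceptor beads 20 ug/mL each, 10 min; AlphaScreen read.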
# ALOX12 inh – inhibitors of human 12S-lipoxygenase ALOX12; P18054; purified 12hLO, xylenol orange hydroperoxide absorbance; Potency, µM (highest dose often 108 µM), inactives show at the highest dose activity change, negative = inhibition, hits mostly inhibitors; 580,000 compounds, 1.1% hits; note: % is set by controls: 0 for no effect and ±100 for the full control effect
#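 Hydroperoxide product was detected by ferrous iron/xylenol orange as the 573 to 405 nm absorbance ratio. Arachidonic acid at 40 uM (final) was turned over for 30 min at room temperature by 150 nM human 12hLO, pH 7.0 Hepes buffer, after 15 min compound preincubation.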
# Glioma ERSR ind – inducers of ER stress response in human glioma cells; U87-MG GRP78 promoter luciferase reporter, 16 h; Potency, µM, without a hit: at the highest dose activation, most hits filed as activators; 420,000 compounds, 0.02% hits; note: series mostly up to about 76 µM; % of control where 0% means no effect; nearly all actives have a fitted effect of over 35% in size
#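 Stably transfected U87-MG human glioma cells carrying a GRP78-based luminescent sensor were seeded at 1000 cells/well, pin-dosed with compounds and incubated 16 h. Luciferase reagent was then added, and end-point luminescence was read after 10 min at room temperature.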
# VDR inh – inhibitors of human vitamin D receptor | P11473 | VDR-SRC2-3 peptide fluorescence polarization, 2 h | Potency, µM, inactives show max response, negative = inhibition, actives largely listed as inhibitors | 400,000 compounds, 0.93% hits | AID 504847; note: % is set by controls: 0 for no effect and ±100 for the full control effect
# Target sequence (P11473 whole entry, looked up): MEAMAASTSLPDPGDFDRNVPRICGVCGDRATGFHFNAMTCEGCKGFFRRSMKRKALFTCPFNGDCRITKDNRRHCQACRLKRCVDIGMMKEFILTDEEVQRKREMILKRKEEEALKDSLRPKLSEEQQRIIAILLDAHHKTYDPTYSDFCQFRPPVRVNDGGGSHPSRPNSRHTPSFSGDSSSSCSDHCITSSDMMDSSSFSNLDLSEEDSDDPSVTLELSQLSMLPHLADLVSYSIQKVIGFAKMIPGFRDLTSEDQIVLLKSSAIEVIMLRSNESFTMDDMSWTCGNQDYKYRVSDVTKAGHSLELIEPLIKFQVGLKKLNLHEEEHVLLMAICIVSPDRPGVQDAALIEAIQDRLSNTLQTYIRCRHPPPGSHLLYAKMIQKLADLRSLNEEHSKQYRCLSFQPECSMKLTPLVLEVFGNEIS
#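 Measured by FP: displacement of SRC2-3 coactivator peptide from VDR by library compounds, following a two-hour ambient incubation.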
# The depositor's hits bear a star; ? = inconclusive; · = no result given; [ ] = dose if it differs, or a comment. Calls come from the whole dose curve; as a rule, active = well fitted curve in the direction sought with a large enough effect; inconclusive = small, poorly fitted or top-dose-only effect, or another doubt; inactive = no such curve, though single readings can be large; an effect the other way counts as inactive or inconclusive. Potency is the fitted concentration of half-maximal effect.
SMILES,Sfp inh,G9a block,ALOX12 inh,Glioma ERSR ind,VDR inh
COc1ccc(CN2C(=O)C(n3cccc3)c3ccccc32)cc1 (configuration not stated),·,·,-22.7%,·,·
NC(=O)C(Sc1ccc2c(c1)OCCCO2)c1ccccc1 (configuration not stated),·,·,18.5%,·,·
Cc1ccc([S+](=O)([O-])N2CCC(c3nn(-c4ccc(F)cc4)c(=O)[nH]3)CC2)cc1,·,·,25.4%,·,·
c1cncc(CNC[C@H]2Cn3c(-c4ccc5c(c4)OCCO5)cnc3CO2)c1,·,·,49.5%[176 µM],·,·
CCOc1ccc(CCNC(=O)COC(=O)/C=C/c2ccc(C)o2)cc1OCC,56.2µM*,?,?,3.0%,0.0%
CC/C(=N\NC(=O)c1ccc(N(C)C)cc1)c1ccccc1,-29.2%,28.2µM*,2.8%,0.8%,-18.2%
Cc1sc2nc(CSc3nc4ccccc4s3)[nH]c(=O)c2c1C,-0.4%,8.91µM*,?,·,·
CC1(C)Cc2c(C#N)c(NCCO)nc(-c3ccco3)c2CO1,15.8µM*,39.8µM*,?,-4.4%,-2.2%
O=C(C1CCN(c2cnn(CC3CC3)c(=O)c2)C1)N1CCc2ccccc2C1 (configuration not stated),·,·,3.0%,·,·
O=C(C1=C(O)C(=O)N(CC2CCCO2)C1c1ccc(Cl)cc1)c1ccco1 (configuration not stated),14.3%,1.1%[59 µM],?,-7.8%,-6.5%
COc1ccc(NS(=O)(=O)c2ccc3oc(=S)[nH]c3c2)cc1,4.7%,35.5µM*,?,-4.2%,5.3%
CC1CCN(C(=O)c2ccc(SCc3ccccc3F)c([N+](=O)[O-])c2)CC1,-19.1%,28.2µM*,-10.3%,-0.6%,-10.2%
CC1(C)Cc2c(C#N)c(N3CCOCC3)nc(-c3ccccc3)c2CO1,1.8%,42.9%[59 µM],?,0.1%,-13.9%
Cc1cc(C(=O)CSc2nnc(N)s2)c(C)n1Cc1ccco1,9.6%,39.8µM*,-0.4%,-0.4%,8.6%
S=c1[nH]nc(-c2ccncc2)n1/N=C/c1cccc2ccccc12,-6.3%,1.12µM*,-10.7%,·,·
CCC(C)NS(=O)(=O)c1ccc(S(=O)(=O)N2CC=C(c3ccc(F)cc3)CC2)cc1 (configuration not stated),15.4%,10µM*,-19.2%,-6.9%,?
Cc1ccc(OCCNC(=O)c2cc3ccccc3oc2=O)c(C)c1,·,·,9.5%,·,·
COc1ccc(C2Nc3ccccc3C(=O)N2O)cc1OC (configuration not stated),-4.7%,10µM*,?,1.9%,-6.8%
O=[N+]([O-])c1cc(N=Nc2ccc3ccccc3c2)ccc1O,11.2%,3.16µM*,99.0%,2.0%,-26.8%
CCOc1ccc(Nc2cc(C)nc3nc(C)nn23)cc1,-0.7%,89.1µM*,44.7%,-2.3%,-3.6%
CCCc1ccc(C(C)NC(=S)NCc2ccc(F)cc2)cc1 (configuration not stated),28.6%,68.3%,31.6µM*,9.8%,-8.7%
CCCc1ccc(C(C)NC(=S)NC2CCCCC2)cc1 (configuration not stated),15.9%,53.5%,35.5µM*,1.9%,15.5%
Cc1cc(C)n2ncc(-c3noc(C(=O)NC[C@@H](C)O)n3)c2n1,·,·,-18.4%,·,·
Cc1cc(C(=O)COC(=O)c2cccn2C)c(C)n1Cc1ccco1,-17.6%,17.8µM*,-2.3%,2.9%,-14.8%
C[C@@H](O)C1NC(=O)[C@H](CCCCN)NC(=O)c2cc([N+](=O)[O-])cc(I)c2OCC[C@@H](C(N)=O)NC1=O (some centres not stated),13.2%,8.91µM*,?,-4.9%,-3.9%
SMILES,Sfp inh,G9a block,ALOX12 inh,Glioma ERSR ind,VDR inh
Cc1cccc(C(=O)NNC(=O)c2ccc(Br)cc2)c1,21.7%,1.2%,-15.5%,-0.2%,-15.9%
COc1ccc(N2CCN(C(=O)COC(=O)c3ccc(CSC)o3)CC2)cc1,·,15.8µM*,-26.4%,-2.5%,5.9%
CC(c1ccccc1)n1c(S(=O)(=O)O)nc2ccccc21 (configuration not stated),14.1%,-7.1%,-3.3%,-0.3%,2.0%
CCC(C)Nc1nc(-c2ccc3c(c2)NC(=O)CO3)cs1 (configuration not stated),?,50.1µM*,?,-0.8%,-18.9%
Cn1nnnc1SCC1=C(C(=O)O)N2C(=O)[C@@H](NC(=O)[C@H](O)c3ccccc3)[C@H]2SC1,?,12.6µM*,·,1.1%,-25.0%
Cc1ccc2[nH]c3c(c2c1)CN(C(=O)CN1CCN(C(=O)c2ccco2)CC1)CC3,6.8%,?,?,·,·
O=C(NC1CCCC1)C(Sc1nc2ccccc2o1)c1ccccc1 (configuration not stated),·,·,4.3%,·,·
COc1cccc(C2=CC(c3cc(OC)ccc3OC)n3nnnc3N2)c1 (configuration not stated),-7.5%,?,?,3.3%,-10.6%
Cc1cc(C)nc(SCC(=O)c2cc3ccccc3oc2=O)n1,17.8µM*,?,0.0%,3.7%,-0.9%
NNc1nc(C(F)(F)F)nc2ccccc12,50.1µM*,31.6µM*,35.3%,-5.7%,-5.3%
C=CCn1c(CNC(=O)c2cccs2)n[nH]c1=S,-18.4%,25.1µM*,0.2%,-1.6%,-8.7%
COc1ccc(C2CCCN2C(=O)Cn2cccnc2=O)c(OC)c1 (configuration not stated),·,·,-4.1%,·,·
CCOC(=O)c1ccc(NC(=S)NC(=O)C2CCCC2)cc1,-18.2%,-7.0%,39.8µM*,-1.1%,-9.0%
O=C(Nc1ccc(Cl)cc1)[C@@H]1[C@@H]2C(=O)N(c3cccc(F)c3)C(=O)[C@@H]2[C@H]2C=CC=NN21,-3.2%,8.91µM*,0.0%,-3.4%,?
COc1cc(C(=O)OCc2ccc(Br)cc2)cc(OC)c1OC,·,·,30.6%,·,·
CCCOc1ccccc1C(=O)Nc1ccc(OC)c2ncccc12,·,·,36.1%,·,·
Cc1c(CC(=O)N2CCN(c3ccccc3)CC2)c(=O)oc2c(C)c(O)ccc12,·,·,4.1%,·,·
O=C(NC(=S)Nc1ccc(N2CCOCC2)c(Cl)c1)c1sc2ccccc2c1Cl,?,1.26µM*,-5.4%,-2.4%,-2.9%
CC(N)C(=O)NCC(=O)NC1CSSCC(C(=O)O)NC(=O)C(CO)NC(=O)C(C(C)O)NC(=O)C(Cc2ccccc2)NC(=O)C(C(C)O)NC(=O)C(CCCCN)NC(=O)C(Cc2c[nH]c3ccccc23)NC(=O)C(Cc2ccccc2)NC(=O)C(Cc2ccccc2)NC(=O)C(CC(N)=O)NC(=O)C(CCCCN)NC1=O (configuration not stated),2.0%,?,·,-1.9%,?
NS(=O)(=O)c1ccc(CNC(=O)c2ccccc2SCC(=O)N2CCCC2)cc1,·,35.5µM*,-18.3%,-3.9%,-27.8%
Cc1ccc(NC(=O)CNCc2ccc(Cl)cc2Cl)cc1S(=O)(=O)N(C)C,79.4µM*,10µM*,?,-4.0%,?
C=CCNc1nnc(SC2CC(=O)N(c3ccc(OC)cc3)C2=O)s1 (configuration not stated),?,8.91µM*,-1.6%,-5.0%,-19.5%
